Source: PubChem (National Center for Advancing Translational Sciences (NCATS))
DT40 TDP1 CPT = DT40-hTDP1 cell growth loss with CPT. Potency, µM (series often up to 46.2 µM), most hits filed as inhibitors. actives 12% (n = 420,000). chicken DT40 Tdp1-/-;hTDP1 cells + 20 nM CPT, ATP luminescence, 48 h. AID 686979; also: nearly all actives have a fitted effect of over 55% in size
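Cell growth measured by CellTiter-Glo luminescence after a minimum 48 h, 37 C compound exposure with 20 nM CPT in Tdp1-knockout DT40 cells stably expressing hTDP1, seeded 400/well; qHTS titration format.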
IL-1B inflam inh = blocks inflammasome-driven IL-1 beta release. AID 743279. activity change, % at 57.5 µM. THP-1 LPS/ATP IL-1B secretion, AlphaLISA, 16 h; stronger effect = lower value. actives 4.7% (n = 360,000); in the data active = activity change below about -50%; inconclusive = mostly about -30% to -49%
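THP-1 cells pretreated 1 hr with compounds (up to 57.5 uM final), then stimulated with LPS (250 ng/mL final) plus ATP (1.25 mM final); secreted IL-1B measured by AlphaLISA after 16 hr, decreased signal indicating inhibition.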
ClpP mod = qHTS Assay for Activators of ClpP; ATP-dependent Clp protease proteolytic subunit (Bacillus subtilis (strain 168)), P80244; purified B. subtilis ClpP, FRET peptide cleavage, 20 min; Potency, µM (top dose mostly 57.5 µM); actives 1.9% (n = 340,000); active = well fitted falling curve with a large enough effect; inconclusive = small, poorly fitted or top-dose-only effect; inactive = no such curve, though single readings can be large or run the other way; also: the source files actives as falling curves though it sought activators and does not explain the sign; nearly all actives have a fitted effect of over 65% in size
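Purified B. subtilis ClpP, 10 microg/mL final in Tris/HCl pH8 with KCl, BSA, glycerol and Tween-20, cleaved an Abz/nitrotyrosine-quenched decapeptide. Fluorescence (ex 320, em 430) was read at 0 and 20 min at room temperature. Delta was normalized to 5.8 microM ADEP and DMSO/no-enzyme controls.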
DT40 TDP1 no CPT = qHTS for Inhibitors of human tyrosyl-DNA phosphodiesterase 1 (TDP1): qHTS in cells in absence of CPT. DT40 Tdp1-/- hTDP1 cells, no CPT, ATP luminescence, 48 h. Potency, µM (titrated, usually from 46.2 µM), most hits filed as inhibitors. actives 15% (n = 420,000). AID 686978, 2013; also: nearly all actives have a fitted effect of over 55% in size
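Chicken DT40 Tdp1-/- cells stably complemented with human TDP1 were seeded at 400 cells/well with DMSO in place of 20 nM camptothecin. After compound pinning, cells grew at least 48 hr at 37 °C; viability read by CellTiter-Glo luminescence.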
DRD3 agonist = D3 dopamine receptor (human) agonism; P35462; D3R DiscoveRx beta-arrestin cells, luminescence, 90 min; max activation, %; actives 0.58% (n = 410,000); AID 652048; in the data active = max activation above about 30%
Target sequence (P35462 whole entry, looked up): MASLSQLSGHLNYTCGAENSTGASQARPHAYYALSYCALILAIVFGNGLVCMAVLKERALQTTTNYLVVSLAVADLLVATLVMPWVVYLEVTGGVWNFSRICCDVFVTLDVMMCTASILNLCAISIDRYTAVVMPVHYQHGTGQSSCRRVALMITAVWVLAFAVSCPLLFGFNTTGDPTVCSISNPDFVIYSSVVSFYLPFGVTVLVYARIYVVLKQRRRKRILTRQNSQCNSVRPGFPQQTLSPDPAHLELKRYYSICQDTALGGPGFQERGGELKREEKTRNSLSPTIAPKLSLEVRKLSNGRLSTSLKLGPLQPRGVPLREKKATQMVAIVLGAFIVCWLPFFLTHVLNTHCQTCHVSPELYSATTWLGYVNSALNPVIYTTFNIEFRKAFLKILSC
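Agonist mode: compounds and dopamine controls were applied to plated cells for 90 min at 37 degrees C after an overnight attachment at 1500 cells/well. Luminescent read-out followed 30 - 60 minutes at room temperature with DiscoveRx detection reagent.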
DRD3 antagonist = antagonists of human D3 dopamine receptor; P35462; D3R cells, DiscoveRx beta-arrestin luminescence, antagonist mode; stronger effect = lower value; max response, negative = inhibition, %; actives 2.5% (n = 360,000); AID 652054; in the data active = max response below about -50%; inconclusive = no clear call, values can overlap the other calls
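Cells expressing the human receptor were seeded at 1500 cells/well, incubated overnight at 37 degrees C in 5% CO2, then exposed to library compounds with dopamine controls for 90 minutes at 37 degrees C before luminescent detection.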
Numbers stand for hits; . = inactive; ? = inconclusive; / = not tested or not shown; [ ] = dose if it differs, or a comment. An excerpt weighted towards active compounds, which were near 21% of everything screened. Unless noted, calls follow the shape of the dose curve; as a rule, active = well fitted inhibition curve with a large enough effect; inconclusive = small, poorly fitted or top-dose-only effect; inactive = flat fitted curve, though single readings scatter.

SMILES	DT40 TDP1 CPT	IL-1B inflam inh	ClpP mod	DT40 TDP1 no CPT	DRD3 agonist	DRD3 antagonist
CN(C)S(=O)(=O)N1CCC(Oc2ccc(C(=O)NC3Cc4ccccc4C3)cc2)CC1	?	.	.	16µM	.	.
Cc1ccc(NC(=O)C2CCN(C(=O)NCc3ccccc3)CC2)cc1C	.	.	/	.	.	.
CCc1c(C)nc2ncnn2c1N1CCN(S(=O)(=O)c2ccc(OC)cc2)CC1	3.7µM	.	/	5.8µM	.	.
COc1cccc2cc(/C(=N/O)c3ccc(Br)cc3)oc12	?	.	.	?	.	.
C/C(=N\NC(=O)CCc1ccc(S(=O)(=O)N2CCOCC2)cc1)c1ccc(Br)cc1	.	.	.	.	.	.
CCCCn1nnnc1C(c1ccccc1)N1CCN(c2ccccc2)CC1 (configuration not stated)	?	.	.	?	.	.
COc1ccccc1NC(=O)c1cc2cc3ccc(OC)c(Cl)c3nc2s1	?	/	.	?	.	/
CCN(Cc1ccccc1)S(=O)(=O)c1ccc2c(c1)CC(C)N2C(=O)C1CCC1 (configuration not stated)	?	/	.	18µM	.	/
Nc1nc(SCC(=O)Nc2ccc([N+](=O)[O-])cc2)[nH]c(=O)c1NC(=O)c1ccc(Br)o1	.	.	.	.	.	.
COC(=O)N/N=C/c1cn(CCCOc2ccccc2)c2ccccc12	26µM	.	.	?	.	.
O=C(COc1ccc2ccccc2c1Br)Nc1cccnc1	16µM	?	.	?	.	.
CNC(=O)c1c(I)c(C(=O)NCC(=O)Nc2c(I)c(C(=O)O)c(I)c(C(=O)NCCO)c2I)c(I)c(N(C)C(C)=O)c1I	.	.	.	.	.	.
Cc1ccc(NC(=O)C(=O)NCC(c2cccnc2)N2CCN(c3ccccc3F)CC2)cc1Cl (configuration not stated)	21µM	/	.	23µM	.	/
O=C(N/N=C/c1cccc(Oc2ccccc2)c1)c1cccc(O)c1	?	.	.	?	.	.
NC(=O)c1cccn1Cc1ccccc1Cl	?	.	.	?	.	-77
C=CCn1c(C)cc(C(=O)COC(=O)[C@@H](NC(=O)c2ccccc2Cl)C(C)C)c1C	?	.	.	?	.	.
O=C(NCc1ccccc1)C(=O)NCC1OCCN1S(=O)(=O)c1ccc2c(c1)OCCO2 (configuration not stated)	?	.	.	.	.	.
CC(C)(C)OC(=O)N(Cc1ccccc1)Cc1ccccc1OCc1ccc(NC(=O)C2CCC2)cc1	18.4µM	-67.7	.	?	.	.
CCc1cc(C(=O)N2CCCC(C(=O)c3cccc(OC(C)C)c3)C2)n(C)n1 (configuration not stated)	16.4µM	.	/	18.4µM	.	.
COCCCNC(=O)c1cccc2c(-c3cccc(C(N)=O)c3)coc12	?	.	?	13µM	.	.
N#CCOC(=O)[C@H](Cc1ccccc1)N1C(=O)c2ccccc2C1=O	.	.	.	.	.	.
Cn1cccc1/C=C1\SC(=Nc2ccccc2)NC1=O	2.9µM	.	.	2.3µM	.	?
